From PubChem BioAssay (NCI)
“And” between values parts separate entries of the source, which are not always exact repeats. Equal values may be shown once. About 83,000 compounds went through this panel and 20% of them were active in at least one assay; those are over-represented in the sample as a whole.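 Method: cells in 96-well plates; compound added at one concentration; 48 h incubation; percent growth measured; values under 10 scored active.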 The source made the active and inactive calls.

Test system: UACC-62 melanoma
Assay: NCI-60 one-dose screen, 48 h (100 = growth as untreated, 0 = no growth, -100 = all killed)
Conditions: 10 µM unless noted
Protocol: Growth inhibition of the UACC-62 human tumor cell line is measured as a screen for anti-cancer activity. Cells are grown in 96 well plates and exposed to the test compound for 48 hours. Compounds are tested at a single concentration, which is 10^-5 M for most compounds. The reported endpoint is percent growth (GI% or GIPRCNT), where numbers from 0 - 100% represent growth inhibition, and numbers from -100% - 0 represent cell death. For example, a value of 40 represents 60% growth inhibition. A value of 0 means no net growth occurred over the course of the experiment. A value of -40 indicates 40% of cells at the beginning of the experiment died by the end of the experiment. A value of -100 means all cells are dead at the end of the experiment.
NCI-60 Human Tumor Cell Lines Screen was performed using the standard one-dose NCI protocol, which is described in more detail at https://dtp.cancer.gov/discovery_development/nci-60/default.htm.
Compounds with GIPRCNT values below 10 were considered active. Activity score was based on GIPRCNT using the following formula: […]
Score is 0 for GIPRCNT values of 100 or above, 50 for GIPRCNT values of 0, and 100 for GIPRCNT values of -100.

Compound | growth
Cc1cc(O)cc2c1[C@H]1CC[C@]3(C)[C@@H](O)CC[C@H]3[C@@H]1C=C2 | 73.5% (inactive)
O=C(N/N=C/c1ccc(OC(F)F)c(OC2CCCC2)c1)c1cnn2c1NC(c1ccccc1)C2 (stereo not given) | 71.2% (inactive)
COc1ccc(S(=O)(=O)c2ccc(C(N)=O)cc2)cc1NC(=O)c1[nH]c(C)c2c1CCCCC2=O | 17% (inactive)
O=C1c2c(O)ccc(O)c2C(=O)c2c(NCCNC(=O)C(O)C(O)C(O)C(O)CO)ccc(NCCNC(=O)C(O)C(O)C(O)C(O)CO)c21 (stereo not given) | -100% [100 µM] (active)
Cn1cc(C(=O)NCCC(=N)N)cc1NC(=O)CN=C(N)N | 98% (inactive)
COc1cccc(Nc2nc(NCCO)c3ccccc3n2)c1 | 67.1% (inactive)
CC(C)(C)[Si](C)(C)OC1[C@@H](CNC(=O)NC(=O)CCl)O[C@@H](n2cnc3c(N)ncnc32)[C@H]1O[Si](C)(C)C(C)(C)C (stereo not given in full) | -75% (active)
CC(C)C1OC23CCCCC2C(C#N)(C#N)C1(C#N)C(=N)O3 (stereo not given) | -2.68% [100 µM] (active)
Cc1nc(-c2ccccc2)cc2c(O)c(C(=O)N/N=C/Cc3ccccc3)[nH]c(=O)c12 | 109% (inactive)
O=C(NCc1cccnc1)c1ccc([N+](=O)[O-])o1 | -67.9% (active)
COc1ccc(C2OCC(C)(C)CO2)cc1OC | 99.9% (inactive)
O=c1[nH]c(=S)c2c(n1CCCO)CCC2 | 97.2% (inactive)
O=S(=O)(OCCO)c1ccccc1 | 94.2% (inactive)
Cc1ccccc1-n1nnc(C(=O)Nc2ccc(-c3ccccc3)cn2)c1C | 45.6% [50 µM] (inactive)
O=[N+]([O-])c1ccc(O)c2ncccc12 | 29.1% (inactive)
COc1ccc(-n2c(SCc3cc(OC)c(OC)c(OC)c3)nc3ccc(C)cc3c2=O)c(OC)c1 | 24.3% (inactive)
Oc1ccc(Cl)cc1CNc1nc2ccccc2[nH]1 | -68.1% (active)
CC12CCC3c4cc(Br)c(O)c(Br)c4CCC3C1CCC2O (stereo not given) | 7.01% [100 µM] (active) and -44.7% [100 µM] (active)
C=CC(=O)N1CC2(CCC(n3nc(-c4ccc(Oc5ccccc5)cc4)c4c(N)ncnc43)CC2)C1 | -90.7% (active)
O=C(NC1CC1)c1cc2n(n1)CC(c1ccccc1)N2 (stereo not given) | 88.4% (inactive)

Compound | growth
COc1cccc2c(=O)c3c(sc12)c(NCCN(C)C)nc1ccccc13 | 57% (inactive)
C[C@@H](Oc1cc(-c2cnn(C3CC4(CCNCC4)C3)c2)cnc1N)c1c(F)ccc(Cl)c1Cl | -88.1% (active)
N#Cc1sc2nc(/C=C3/C=CC=CC3=O)c(O)n2c1N | 18.5% [100 µM] (inactive) and 7.16% [100 µM] (active)
CC(O)c1cc2c(s1)C(=O)c1ccsc1C2=O (stereo not given) | -61.7% [100 µM] (active) and -100% [100 µM] (active)
Cc1ccc(N=c2nc3sc4c(C)ccc(C)c4n3c(N)c2C#N)cc1 | 77.9% (inactive)
O=C1C(N2CCOCC2)=Cc2cccc3cccc1c23 | 91.2% (inactive)
CN(C)CCNc1ccc(NCC[N+](C)(C)Cc2ccc([N+](=O)[O-])cc2)c2c1C(=O)c1ccccc1C2=O | 37.1% [25 µM] (inactive) and 1.14% [25 µM] (active)
CC(=O)OC(=C(C#N)C#N)c1nccnc1C(C)=O | 96.4% [20 µM] (inactive) and -99.5% [20 µM] (active)
Cc1ccc(/C=N/Nc2cc(C)c3ccccc3n2)s1 | -69.9% [100 µM] (active) and -49% [100 µM] (active)
O=c1c(-c2ccc3c(c2)OCO3)coc2c3c(ccc12)OCO3 | 49.2% [100 µM] (inactive) and -100% [100 µM] (active)
CCCCc1ccc(NC(=O)C(F)(F)F)cc1 | 99.9% (inactive)
O=C1/C(=C/c2ccc(Oc3ccccc3)cc2)N=C(c2ccccc2)N1CCc1cccs1 | 72% (inactive)
CC1(C)N=C(N)N=C(N)N1c1cccc(/C=C/C=C/c2cccc([N+](=O)[O-])c2)c1 | 47.3% (inactive)
COc1cc(/C=C/C(=O)C(=Cc2ccc(F)c(F)c2)C(=O)/C=C/c2ccc(O)c(OC)c2)ccc1O | 32.3% (inactive)
O=C(O)C[C@H](O)C[C@H](O)/C=C/c1c(C2CC2)nc2ccccc2c1-c1ccc(F)cc1 | 19.5% (inactive)
CCOC(=O)C1(C#N)C(=O)c2cc[n+](CC[n+]3ccc4c(c3)C(=O)C(C#N)(C(=O)OCC)C4=O)cc2C1=O (stereo not given) | 66.6% [100 µM] (inactive) and 29.5% [100 µM] (inactive)
O=c1c2c(=NCCN3CCCC3)cc3c(=O)n(CCCN4CCOCC4)c(=O)c4c(-c5ccc(CN6CCCC6)cc5)cc(c(O)n1CCCN1CCOCC1)c2c4-3 | -73.2% (active)
O=C(c1cnn2c1NC(c1ccc(F)cc1)C2)N1CCCCC1 (stereo not given) | 101% (inactive)
Brc1ccc(Br)nn1 | 31.9% (inactive)
CC1OC(OC2C(O[C@H]3CC[C@@]4(C)C(=CC[C@H]5[C@@H]6C[C@@H]7O[C@]8(CC[C@H](C)CN8)[C@@H](C)[C@@H]7[C@@]6(C)CC[C@@H]54)C3)OC(CO)C(O)C2OC2OC(CO)C(O)C(O)C2O)C(O)C(O)C1O (stereo not given in full) | 96.6% [100 µM] (inactive) and -100% [100 µM] (active)
